Experimental data from PubChem BioAssay AID1159580 (chemical genetic matrix, 2015).
The whole screen tested about 5,500 compounds, of which about 2,000 (36%) were called active. Roughly 18% stayed inconclusive and do not appear here. No stated cut-off is given here; in the data, active means normalized growth mostly below about 0.91 (no sharp cut-off); inconclusive means no clear call, values can overlap the other calls; inactive means mostly above about 0.92. The list shows a part of the results.

Assay: chemical genetic growth profiling, strain panel (AID 1159580);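 further: tested at 20 µM; growth read once vehicle control cultures reached saturation at 30 °C; 1 = growth at the plate median or of vehicle wells; lower values mean less growth of the strain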
Conditions: S. cerevisiae deletion strains, growth OD
[1] = locus YAL013W, strain DEP1, hits give low values
[2] = locus YDR150W, strain NUM1, hits give low values
[3] = locus YGR078C, strain PAC10, hits give low values
[4] = locus YJR075W, strain HOC1, hits give low values
[5] = locus YMR307W, strain GAS1, hits give low values
[6] = locus YPL055C, strain LGE1, hits give low values

Measured: normalized growth

COc1cc2c(CCNC(C)=O)c[nH]c2cc1O
inactive: [1] 1.02 | locus YAL040C, strain CLN3, hits give low values 1.01 | locus YCL061C, strain MRC1 (second series), hits give low values 1.01 | [2] 1.01 | locus YDR363W, strain ESC2, hits give low values 1.02 | locus YER002W, strain NOP16, hits give low values 1.02 | [3] 1 | [4] 1.02 | [5] 1 | locus YNL128W, strain TEP1, hits give low values 1.02 | locus YNL175C, strain NOP13, hits give low values 0.998 | locus YNL197C, strain WHI3, hits give low values 1.02 | locus YNL224C, strain SQS1, hits give low values 0.996 | locus YOR083W, strain WHI5 (second series), hits give low values 1 | [6] 1.02

CC(=O)NC(CCC(=O)O)C(=O)O (stereo not drawn)
inactive: [1] 0.985 | locus YBR229C, strain ROT2, hits give low values 0.966 | locus YCL061C, strain MRC1, hits give low values 0.984 | locus YDL101C, strain DUN1, hits give low values 0.96 | [2] 0.974 | locus YEL061C, strain CIN8, hits give low values 0.975 | [3] 0.983 | locus YHR030C, strain SLT2, hits give low values 0.973 | locus YJR043C, strain POL32, hits give low values 0.976 | [4] 0.99 | locus YKL190W, strain CNB1, hits give low values 0.99 | locus YLR039C, strain RIC1, hits give low values 0.978 | locus YLR058C, strain SHM2 (second series), hits give low values 0.981 | locus YLR085C, strain ARP6, hits give low values 0.975 | locus YLR262C, strain YPT6, hits give low values 1.01 | locus YML094W, strain GIM5, hits give low values 0.981 | locus YMR219W, strain ESC1, hits give low values 0.975 | locus YMR263W, strain SAP30, hits give low values 0.987 | [5] 1.1 | locus YNL153C, strain GIM3, hits give low values 0.978 | locus YNL298W, strain CLA4 (second series), hits give low values 0.984 | locus YNL322C, strain KRE1, hits give low values 0.984 | locus YNR030W, strain Alg12, hits give low values 1.02 | locus YOL006C, strain TOP1, hits give low values 0.964 | [6] 1.03 | locus YPL241C, strain CIN2, hits give low values 0.973 | locus YPR135W, strain CTF4, hits give low values 0.969
active: locus YHR087W, strain rtc3, hits give low values 1.13 [resistant]
